The results in this text go back to PubChem BioAssay.

The test system of assay [1] is Human papillomavirus type 1a protein E7 (residues 44-93). Briefly: HPV1a E7 fragment binders on microarrays, primary screen, biochemical, small-molecule microarray, residues 44-93, 635 nm fluorescence (AID 1108).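 Further: E7 fragment applied at 1 µg/mL in TBST for 1 h at 4 C; score combines spot fluorescence with its signal to noise ratio.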 As to conditions: small-molecule microarray binding, fluorescence 635 nm; higher = more signal.
Assay [2] is described as follows: modulators of HCV replicon luciferase signal, primary screen, HCV replication inhibitor project, Huh7 cells, luciferase reporter (AID 1109).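 Further: huh7 hepatoma cells harbouring a luciferase neomycin HCV replicon reporter; luciferase luminescence as measure of HCV replicon replication; test concentration not given here.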 As to conditions: 48 h, higher = more signal. Background: Replicon systems follow genome replication, usually without infectious particles.
For assay [3], the target named is Left-right determination factor 2 (Homo sapiens) (UniProt O00292). Nature of the assay: LEFTY2 binders on small-molecule microarrays, primary screen, biochemical, small-molecule microarray, 635 nm fluorescence scan (AID 1110). The conditions noted are these: LEFTY2 binding, higher = more signal.
Sequence of Left-right determination factor 2 (Homo sapiens) (O00292 whole entry, looked up): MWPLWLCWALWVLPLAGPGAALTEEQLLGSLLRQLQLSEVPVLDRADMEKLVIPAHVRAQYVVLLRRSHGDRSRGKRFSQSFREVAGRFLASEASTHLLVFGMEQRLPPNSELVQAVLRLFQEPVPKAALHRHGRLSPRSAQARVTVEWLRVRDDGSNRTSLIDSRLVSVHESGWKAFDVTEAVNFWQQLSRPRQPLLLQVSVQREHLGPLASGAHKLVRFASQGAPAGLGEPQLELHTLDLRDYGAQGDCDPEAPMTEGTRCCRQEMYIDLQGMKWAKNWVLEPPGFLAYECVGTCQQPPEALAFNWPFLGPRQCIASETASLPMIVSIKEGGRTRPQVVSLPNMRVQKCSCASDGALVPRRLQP
The target of assay [4] is Calmodulin-1 (Homo sapiens) (UniProt P0DP23). Briefly: CALM1 binders on microarrays, EGTA buffer, profiling panel, biochemical, small-molecule microarray, Cy5-labelled CALM1 (AID 1111).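 Further: labelled calmodulin applied in Tris saline Tween buffer holding calcium plus EGTA and DTT.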 As to conditions: Cy5-CALM1 binding fluorescence, higher = more signal.
For assay [5] the target is unchanged. Briefly: calcium-bound CALM1 binders on microarrays, profiling panel, artefact control for SMM control-protein annotation, biochemical, small-molecule microarray, Cy5-labelled CALM1, plus calcium (AID 1112).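 Further: score merges spot fluorescence with signal to noise from triplicate slides.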 As to conditions: Cy5-CALM1 binding fluorescence, higher = more signal.
The nature of assay [6]: small-molecule microarray binders of probe aWnt5a, primary screen, biochemical, biotinylated probe, 635/667 nm fluorescence (AID 1113).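 Further: score merges 667 nm fluorescence intensity with signal-to-noise per printed feature.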 As to conditions: higher = more signal.
Assay [7] in a line: small-molecule microarray binders of probe aShh, primary screen, biochemical, biotinylated probe, 635/667 nm fluorescence (AID 1114).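 Further: probe is biotin-labelled aShh protein from a stem cell growth factor screen; measures binding of labelled protein to compounds printed on the slide; score merges feature fluorescence at 667 nm with signal-to-noise.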 As to conditions: higher = more signal.
Assay [8] is described as follows: small-molecule microarray binders of probe aNog, primary screen, biochemical, biotinylated probe, 635/667 nm fluorescence (AID 1115).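 Further: probe is biotinylated aNog protein used at 0.15 µg/mL for 1 h at 4 C; z-score combines 667 nm fluorescence of each spot with its signal to noise.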 As to conditions: higher = more signal.
The target in assay [9] is Torsin-1A-interacting protein 1 (Homo sapiens) (UniProt Q5JTV8). Briefly: LAP1 binders from COS7 cell lysate, primary screen, small-molecule microarray, 635/667 nm fluorescence (AID 1116). The conditions noted are these: COS7-hLAP1 lysate binding, 635 nm fluorescence, higher = more signal.
Sequence of Torsin-1A-interacting protein 1 (Homo sapiens) (Q5JTV8 whole entry, looked up): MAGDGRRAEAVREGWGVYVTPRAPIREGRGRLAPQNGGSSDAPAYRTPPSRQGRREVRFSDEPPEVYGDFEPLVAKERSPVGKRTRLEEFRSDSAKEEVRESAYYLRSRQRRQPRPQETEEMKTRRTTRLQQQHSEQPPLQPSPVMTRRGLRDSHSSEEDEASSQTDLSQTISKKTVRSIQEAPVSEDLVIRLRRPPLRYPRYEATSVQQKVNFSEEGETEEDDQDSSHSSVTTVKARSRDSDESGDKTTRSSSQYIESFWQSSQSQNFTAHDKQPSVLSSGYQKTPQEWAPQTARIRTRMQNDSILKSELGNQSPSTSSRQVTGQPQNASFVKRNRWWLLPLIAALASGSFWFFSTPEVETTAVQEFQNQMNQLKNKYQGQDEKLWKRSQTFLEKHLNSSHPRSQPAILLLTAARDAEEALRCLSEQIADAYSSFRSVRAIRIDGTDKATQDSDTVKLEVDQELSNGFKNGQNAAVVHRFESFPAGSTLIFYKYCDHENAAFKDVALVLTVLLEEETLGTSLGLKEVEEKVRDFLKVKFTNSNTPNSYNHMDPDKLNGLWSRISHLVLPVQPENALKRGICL
Assay [10] concerns the target Alpha-bungarotoxin (Bungarus multicinctus) (UniProt P60615). Briefly: alpha-bungarotoxin binders on microarray, profiling panel, artefact control for SMM control protein annotation, biochemical, small-molecule microarray, Alexa647 label, 635/667 nm fluorescence (AID 1117). As to conditions: alpha-BTX-A647 binding fluorescence, higher = more signal.

Structures are written as SMILES.

Sequence of Alpha-bungarotoxin (Bungarus multicinctus) (P60615 whole entry, looked up): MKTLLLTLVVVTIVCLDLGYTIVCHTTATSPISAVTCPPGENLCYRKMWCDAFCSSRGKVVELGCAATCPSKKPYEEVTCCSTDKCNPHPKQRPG

Consider `CCCNC(=O)[C@@]1(c2ccc([N+](=O)[O-])cc2)CC(=O)N(C(C)C)[C@@H]1c1ccc(CO)cc1`, for which the composite z-score in assay [1] was -0.603; in [3], -0.649; in assay [4], -0.168; in assay [5] it was 0.263; in assay [6] it was -0.18; in [7], -0.138. In addition, the composite z-score in [8] is -0.326; in assay [9] it was -0.824; in assay [10], -0.276. In [2], the z-score turned out to be 0.0828.
Regarding `C[C@]1(C(=O)O)c2ccccc2C(=O)N(Cc2cc(F)cc(C(F)(F)F)c2)[C@H]1c1ccc(CO)cc1`, the composite z-score is 0.156 in assay [1]; 0.324 in assay [3]; -0.16 in assay [4]; -0.348 in [5]; 0.0044 in assay [6]; -0.0035 in assay [7]. In addition, the results for the composite z-score in assay [8], in [9] and in [10] were -0.0446, -0.0131 and -0.408, respectively. Moreover, in [2], the z-score came to 0.475.
In the case of `COC(=O)[C@@]1(Cc2ccc(OC)cc2)[C@H]2c3cc(C(=O)N(C)C)[nH]c3C[C@H]2CN1C(=O)c1ccccc1`, the composite z-score is -0.65 in assay [1]; -0.228 in assay [3]; -0.0912 in assay [4]; -0.242 in [5]; -0.176 in assay [6]; 0.128 in [7]. Moreover, the composite z-score in assay [8] was 0.516; in assay [9], -0.223; in assay [10], 0.0334. In assay [2], this molecule came in with a z-score of -0.536.
`C=C(CCCC)/C(=C/C[C@H](OC(=O)c1ccncc1)c1ccc(OCCO)cc1)c1cnc2ccccc2c1`: the composite z-score is -0.38 in [1]; 0.437 in assay [3]; 0.679 in assay [4]; -0.159 in [5]; -0.129 in assay [6]; -0.0146 in assay [7]. Moreover, the results for the composite z-score in [8], in [9] and in assay [10] were -0.125, 0.49 and 2.52, respectively. The same molecule displayed a z-score in assay [2] of -2.25.
In the case of `COCCCNC(=O)[C@@]1(Sc2ccc(C)cc2)CC(=O)N(Cc2ccccc2C(F)(F)F)[C@@H]1c1ccc(CO)cc1I`, the composite z-score in assay [1] is -0.779; in [3], -1.47; in [4], -0.376; in [5], 1.04; in assay [6], -0.139; in assay [7], -0.0769. Besides, the results for the composite z-score in [8], in assay [9] and in assay [10] were 0.595, -0.181 and -1.2, respectively. In assay [2], this molecule showed a z-score of -0.817.
Take `COC(=O)[C@]1(CCC(=O)OC(C)(C)C)N=C(c2ccc(OCCCO)cc2)O[C@@H]1c1ccccc1N=[N+]=[N-]`: the composite z-score is 0.892 in assay [1]; -0.557 in assay [3]; -0.175 in assay [4]; -0.875 in assay [5]; 0.0403 in assay [6]; -0.119 in assay [7]. Also, the figures for the composite z-score in assay [8], in [9] and in [10] were 0.504, 0.468 and 0.302, respectively. Besides, the z-score in assay [2] was -2.05.
Take `COCCCNC(=O)[C@@H]1c2ccccc2C(=O)N(Cc2ccc(OC(F)(F)F)cc2)[C@H]1c1ccc(CO)cc1`: the composite z-score in assay [1] was 1.1; in assay [3], 0.0983; in assay [4], 0.0389; in [5], -0.269; in assay [6], 0.0215; in assay [7], -0.0035. The composite z-score in assay [8] is -0.553; in assay [9], 0.378; in assay [10] it was 0.516. In addition, the z-score in assay [2] was -0.223.
As to `CCCCN1CC=CC23O[C@@H]4/C=C\CCCOC(=O)C4[C@H]2C(=O)N(C(CO)C(C)C)[C@@H]3C1=O` (stereo not given in full), the composite z-score is -0.0052 in assay [1]; 0.272 in [3]; -0.11 in [4]; -0.0085 in [5]; -0.0482 in assay [6]; 0.0469 in [7]. For the same molecule, the composite z-score in [8] is -0.51; in assay [9] it was 0.0974; in assay [10] it was -0.838. Besides, in [2], the z-score is -0.134.
With `C=C(COC)/C(=C/C[C@H](OC(C)=O)c1ccccc1OCCO)c1cc(C(=O)OC)ccc1OC`, the composite z-score is 0.992 in assay [1]; -0.138 in assay [3]; -0.471 in [4]; -1.12 in assay [5]; -0.124 in assay [6]; 0.13 in assay [7]. Also, the composite z-score in [8] was -0.194; in [9], -0.134; in assay [10], 1.63. Further, in [2], the z-score was -1.91.
Consider `O=C(NC1CC1)[C@@H]1c2ccccc2C(=O)N(Cc2cc(C(F)(F)F)cc(C(F)(F)F)c2)[C@H]1c1ccc(CO)cc1`, for which the composite z-score in assay [1] is 1.35; in [3], -0.876; in assay [4], 0.146; in assay [5], -0.366; in [6], -0.0203; in [7], -0.517. The values for the composite z-score in [8], in assay [9] and in [10] were 0.431, -0.0446 and 0.955, respectively. For the same molecule, the z-score in assay [2] was -1.02.
Regarding `O=C(NCc1ccccc1)[C@@H]1c2ccccc2C(=O)N(Cc2cc(C(F)(F)F)cc(C(F)(F)F)c2)[C@H]1c1ccc(CO)cc1`, the composite z-score in [1] is 1.38; in [3], 0.446; in assay [4], 0.288; in assay [5], -0.823; in [6] it was 0.0257; in [7], -0.0011. Also, the composite z-score is -0.213 in assay [8], 0.517 in assay [9] and 0.556 in [10]. This molecule came in with a z-score in assay [2] of 0.0626.
For `CC(C)C(CO)N1C(=O)[C@@H]2C3C(=O)OCCC/C=C\[C@H]3OC23C=CCN(Cc2ccccc2)C(=O)[C@@H]13` (stereo not given in full), the composite z-score was -1.78 in assay [1]; -1.05 in [3]; -0.969 in assay [4]; 0.574 in assay [5]; -0.0643 in [6]; 0.254 in [7]. Further, the composite z-score is -0.103 in assay [8], 1.14 in [9] and -1.68 in [10]. This molecule registered a z-score in assay [2] of 0.537.
Consider `CN(C)CCCC[C@@H]1NC(=O)[C@@H]2C[C@H](C(=O)NCCCCCCNC(=O)CS)[C@H](c3ccc(O)cc3)N2C1=O`, for which the composite z-score in assay [1] is 1.16; in assay [3], 1.24; in [4] it was -0.383; in assay [5], -0.199; in assay [6] it was -0.275; in [7], -0.124. For the same molecule, the values for the composite z-score in assay [8], in [9] and in assay [10] were -0.0174, 0.464 and 0.136, respectively. Besides, the z-score in assay [2] amounted to 0.278.
Consider `CN(C)CCCC[C@@H]1NC(=O)[C@H]2C[C@@H](C(=O)O)[C@@H](c3ccc(O)cc3)N2C1=O`, for which the composite z-score came out at 1.55 in [1]; 1.62 in assay [3]; 2.44 in [4]; 1.23 in assay [5]; 0.866 in [6]; 1.5 in assay [7]. The composite z-score in assay [8] turned out to be 3; in assay [9], 4.54; in assay [10], 3.2. The z-score in assay [2] was -0.0575.
Take `CN(C)C(=O)[C@@]1(Cc2ccccc2CN=[N+]=[N-])COC(c2ccc(OCCCO)cc2)=N1`: the composite z-score was 1.37 in assay [1]; -1.09 in assay [3]; 0.809 in assay [4]; 0.812 in assay [5]; -0.0478 in [6]; 0.0483 in [7]. The composite z-score was -0.226 in assay [8], -0.383 in assay [9] and 1.3 in assay [10]. Also, the z-score in [2] was -2.
With `O=C1O[C@@H](c2ccccc2)[C@@H](c2ccccc2)N2[C@@H](c3ccccc3OCCO)[C@]3(C(=O)Nc4ccc(C#CCCO)cc43)[C@@H](C(=O)NC[C@H](O)c3ccccc3)[C@H]12`, the composite z-score is 1.49 in assay [1]; -0.274 in assay [3]; 2.34 in assay [4]; 0.953 in assay [5]; 0.489 in assay [6]; -0.212 in assay [7]. The composite z-score is 2.45 in assay [8], 2.7 in [9] and 2.55 in assay [10]. In [2], the z-score is -0.871.
